Experiment [1] can be described thus: AP1 Signaling Pathway (AID 357).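 Note: ME-180 reporter cells stimulated with EGF at its EC50 level; % is set by controls: 0 for no effect and ±100 for the full control effect.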 Put shortly:
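Cells are seeded overnight, exposed to compound titrations and an EC50 level of EGF for 5 hours at 37 °C, then loaded with CCF4 dye for 2.5 hours. Beta-lactamase activity under the AP-1 element is read as a blue/green ratio.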

In experiment [2] the target is Cytochrome P450 1A2 (Homo sapiens) (UniProt P05177). The experiment in a line: p450-cyp1a2 (AID 410; calls by dose curve; note: potency is the fitted concentration of half-maximal effect;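 for activity change, negative = inhibition: -100% = full effect of reference inhibitor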). In outline:
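Luminescent demethylation readout: Luciferin-ME (100uM, equal to Km) turned over by 20nM CYP1A2 for 60 min at room temperature after NADPH regeneration addition, following 10 min compound preincubation. Normalization used 57 uM furafylline as full inhibition.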

The nature of experiment [3]: Cell Viability - BJ (AID 421; calls by dose curve;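 note: potency is the fitted concentration of half-maximal effect; cells exposed to compound for 40 hours at 37 °C before readout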). The following applies: BJ fibroblast viability, qHTS. In outline: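 Cytotoxicity in human BJ foreskin fibroblasts is scored as loss of cellular ATP after a 40-hour exposure, measured by luciferase luminescence. Controls are DMSO and 100 uM tamoxifen.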
The nature of experiment [4]: Cell Viability - Jurkat (AID 426;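 active = dose-dependent loss of cell ATP signal giving a full or clear fitted curve, ranked by lower potency value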;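 note: potency is the fitted concentration of half-maximal effect; cells exposed to compound for 40 hours at 37 °C before ATP read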). Particulars: qHTS. In outline: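 Cytotoxicity taken as drop in cellular ATP (CellTiter-Glo luminescence, 20 min room temperature) after 40 hr, 37C treatment of 5000 Jurkat Clone E6-1 cells per well; concentration-response fitted with Hill equation for AC50.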
Experiment [5] in a line: Cell Viability - Hek293 (AID 427;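 active = compounds whose dose-response curve shows a full or clear partial loss of cell viability, called from curve shape rather than a numeric limit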;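 note: potency is the fitted concentration of half-maximal effect; cells exposed to compound for 40 hours at 37 °C before reading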). Particulars: qHTS. In outline:
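qHTS, human embryonic kidney (adenovirus-transformed) cells; 40 hr cpd, 37 °C; CellTiter-Glo ATP luminescence. Norm: DMSO = 0, 100 uM tamoxifen = 100% inhibition. Hill-fit AC50.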
A general note: In qHTS, concentration-response curves come from the screen itself.

Experiment [6] in a line: Cell Viability - HepG2 (AID 433; calls by dose curve; note: potency is the fitted concentration of half-maximal effect). The following applies: qHTS. In outline: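 Cytotoxicity is scored as loss of intracellular ATP in HepG2 cells exposed to compounds for 40 h. Concentration-response curves, normalized to DMSO and 100 uM tamoxifen, give AC50 values.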
Experiment [7] is described as follows: Cell Viability - MRC5 (AID 434; calls by dose curve;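 note: potency is the fitted concentration of half-maximal effect; cells exposed to compound for 40 hours at 37 °C; potency reflects cytotoxicity seen as loss of intracellular ATP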). The following applies: MRC5 lung fibroblast viability, qHTS. In outline: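 ATP luminescence read-out (CellTiter-Glo, 20 min RT) after 40 hr, 37 °C compound exposure of 1500 MRC5 cells/well. Data normalized to DMSO (basal) and 100 uM tamoxifen (100% inhibition); AC50 from standard Hill equation.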
Experiment [8] can be described thus: Cell Viability - SK-N-SH (AID 435; calls by dose curve; note: potency is the fitted concentration of half-maximal effect). The following applies: SK-N-SH neuroblastoma cell viability qHTS. In outline: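 Cells seeded at 1500 per well and incubated 5 hr at 37 °C. Compound added, then 40 hr at 37 °C. CellTiter-Glo added, 20 min at room temperature, luminescence read.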
Experiment [9] can be described thus: NFAT Signaling Pathway (AID 444).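 Note: carbachol stimulus at about its EC50 of 1 µM final; % is set by controls: 0 for no effect and ±100 for the full control effect.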 Particulars: Jurkat NFAT-bla M1, carbachol, beta-lactamase ratio, 5 h; at 38 µM (top of the series) unless noted. Put shortly:
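Jurkat cells with NFAT-driven β-lactamase reporter and co-expressed M1 receptor, stimulated with carbachol (final 1 uM, ~EC50), compound titration, 5 h at 37 °C. CCF4 loaded 1 h at RT; 460/530 nm ratio gave %activity and AC50.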

Experiment [10] is described as follows: Stat Signaling Pathway (AID 446).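 Note: ME-180 cervical cancer cells given 40 pM IL-6 alongside compound; SIE-controlled beta-lactamase reporter measured as 460/530 nm FRET emission ratio; % is set by controls: 0 for no effect and ±100 for the full control effect.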 The following applies: ME-180 (cervical carcinoma) SIE beta-lactamase reporter, IL-6 stimulated, 5 h; at 38 µM (top of the series) unless noted. Put shortly: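 Emission at 460 and 530 nm (excitation 405 nm) reports SIE-controlled beta-lactamase in ME-180 cells. Cells received compound with 40 pM IL-6 for 5 hrs at 37 C; data scaled between 300 pM IL-6 and 125 nM JAK-inhibitor controls.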

Experiment [11] in a line: Cell Viability - N2a (AID 540; active = well fitted curve in the direction sought with a large enough effect; an effect the other way counts as inactive or inconclusive;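 note: plate controls were DMSO alone for no effect and tamoxifen control for full effect; nearly all actives have a fitted effect of over 45% in size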). Particulars: N2a mouse neuroblastoma cell viability; activity change, negative = cytotoxicity: at 92.2 µM (top of the series). Put shortly:
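CellTiter-Glo ATP luminescence, read 20 min after reagent at room temperature, reported viability following 40 h compound treatment at 37 °C. N2a mouse neuroblastoma cells seeded 1500/well; Hill equation gave AC50.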

Experiment [12] in a line: Cell Viability - HUV-EC-C (AID 542; active = well fitted curve in the direction sought with a large enough effect; an effect the other way counts as inactive or inconclusive; note: % is set by controls: 0 for no effect and ±100 for the full control effect; nearly all actives have a fitted effect of over 35% in size). Put shortly:
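CellTiter-Glo luminescence measured ATP loss in HUV-EC-C cells (1000/well) after 40 hr compound exposure at 37 °C, in complete culture medium. Concentration-response data were Hill-fitted to give AC50.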

Experiment [13] is described as follows: Cell Viability - H-4-II-E (AID 543; active = well fitted curve in the direction sought with a large enough effect; an effect the other way counts as inactive or inconclusive; note: % is set by controls: 0 for no effect and ±100 for the full control effect; nearly all actives have a fitted effect of over 35% in size). Put shortly:
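CellTiter-Glo luminescence (intracellular ATP) measured after 40 h compound exposure at 37 °C in H-4-II-E rat hepatoma cells seeded at 1500/well. Values are AC50s fitted with the standard Hill equation.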

A short description of experiment [14]: Cell Viability - SH-SY5Y (AID 544; active = well fitted curve in the direction sought with a large enough effect; an effect the other way counts as inactive or inconclusive;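 note: 0% = DMSO alone and -100% = 100 µM tamoxifen; nearly all actives have a fitted effect of over 55% in size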). Put shortly: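 Cytotoxicity measured via ATP-dependent luciferase luminescence (CellTiter-Glo) following 40 h, 37 °C exposure of 1500 SH-SY5Y cells per well. Concentration-response data were fitted with the standard Hill equation to give AC50.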
Experiment [15] can be described thus: Cell Viability - Renal Proximal Tubule (AID 545; active = well fitted curve in the direction sought with a large enough effect; an effect the other way counts as inactive or inconclusive;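 note: 0% = DMSO only and -100% = 100 µM tamoxifen; nearly all actives have a fitted effect of over 40% in size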). The following applies: renal proximal tubule cells viability; activity change, negative = cytotoxicity: at 91.7 µM (top of the series). In outline:
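Cytotoxicity is scored as a concentration-dependent drop in cellular ATP in primary rat renal proximal tubule cells exposed for 40 hr. AC50 derives from Hill modelling.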

The target in experiment [16] is Glucocorticoid receptor (Homo sapiens) (UniProt P04150). The experiment in a line: GR-GFP Redistribution (AID 450;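 active = compounds whose dose series gives a full or clear partial fitted curve of increased nuclear translocation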; note: potency is the fitted concentration of half-maximal effect). The following applies: U2OS GR-GFP nuclear translocation, laser cytometry, 2 h.
For experiment [17] the target is unchanged. The experiment in a line: GR-EFC Redistribution (AID 451; calls by dose curve; note: potency is the fitted concentration of half-maximal effect). The following applies: CHO-K1 GR-EFC translocation, beta-gal luminescence, 2 h. In outline: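 CHO-K1 cells expressing nuclear EA and GR-ED fragments of b-gal; compounds titrated up to 46 uM final, 2 h at 37 C. GR nuclear translocation read as complemented b-gal luminescence after 1 h RT detection.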

For experiment [18], the target named is Mitogen-activated protein kinase 10 (Mus musculus) (UniProt Q61831). The experiment in a line: JNK3 AlphaScreen Assay (AID 530).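 Note: kinase came from lysate of stimulated human HepG2 cells; signal reports phosphorylation of biotinylated GST-cJun 1-79 at Ser73 with 10 µM ATP; % is set by controls: 0 for no effect and ±100 for the full control effect.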 In outline: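 Activity was read by AlphaScreen after JNK3-containing HepG2 lysate (cytokine pre-activated) phosphorylated biotinylated GST-cJun with 10 uM ATP at room temperature. Phospho-Ser73 cJun antibody with Protein-A acceptor beads provided detection.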

SMILES strings stand for the structures. “And” between values parts separate entries of the source, which are not always exact repeats. Identical values can stand only once. A number with no mark means an inactive call. Inconclusive results are not listed. The source made the active and inactive calls. Unless noted, calls come from the whole dose curve; as a rule, active = well fitted curve in either direction with a large enough effect (not every such curve was filed as active); inconclusive = small, poorly fitted or top-dose-only effect, or another doubt; inactive = flat fitted curve, though single readings scatter. A value given as a limit tells only on which side of the number the result lay.

Glucocorticoid receptor (Homo sapiens), sequence (P04150 whole entry, looked up, the tested form may be a part): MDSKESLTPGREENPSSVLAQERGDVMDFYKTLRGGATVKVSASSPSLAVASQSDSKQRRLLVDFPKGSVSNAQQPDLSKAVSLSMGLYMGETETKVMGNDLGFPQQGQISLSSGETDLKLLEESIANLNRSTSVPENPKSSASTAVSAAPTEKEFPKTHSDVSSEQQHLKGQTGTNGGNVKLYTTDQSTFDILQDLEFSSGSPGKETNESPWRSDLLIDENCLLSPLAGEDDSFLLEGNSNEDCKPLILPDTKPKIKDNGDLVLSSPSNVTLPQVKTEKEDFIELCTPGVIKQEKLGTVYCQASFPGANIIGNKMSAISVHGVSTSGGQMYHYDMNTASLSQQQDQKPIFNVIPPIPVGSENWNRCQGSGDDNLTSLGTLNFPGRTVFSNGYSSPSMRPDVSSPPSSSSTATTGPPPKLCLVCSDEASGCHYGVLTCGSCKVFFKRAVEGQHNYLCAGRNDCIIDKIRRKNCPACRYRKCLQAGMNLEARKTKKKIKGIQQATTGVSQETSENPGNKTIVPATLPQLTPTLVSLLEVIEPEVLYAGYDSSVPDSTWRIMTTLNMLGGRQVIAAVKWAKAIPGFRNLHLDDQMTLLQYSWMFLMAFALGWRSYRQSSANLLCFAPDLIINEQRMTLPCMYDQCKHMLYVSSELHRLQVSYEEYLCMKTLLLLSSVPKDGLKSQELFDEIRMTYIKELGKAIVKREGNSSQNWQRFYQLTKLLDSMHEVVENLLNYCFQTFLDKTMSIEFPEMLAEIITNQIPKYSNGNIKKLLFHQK
Cytochrome P450 1A2 (Homo sapiens), sequence (P05177 whole entry, looked up): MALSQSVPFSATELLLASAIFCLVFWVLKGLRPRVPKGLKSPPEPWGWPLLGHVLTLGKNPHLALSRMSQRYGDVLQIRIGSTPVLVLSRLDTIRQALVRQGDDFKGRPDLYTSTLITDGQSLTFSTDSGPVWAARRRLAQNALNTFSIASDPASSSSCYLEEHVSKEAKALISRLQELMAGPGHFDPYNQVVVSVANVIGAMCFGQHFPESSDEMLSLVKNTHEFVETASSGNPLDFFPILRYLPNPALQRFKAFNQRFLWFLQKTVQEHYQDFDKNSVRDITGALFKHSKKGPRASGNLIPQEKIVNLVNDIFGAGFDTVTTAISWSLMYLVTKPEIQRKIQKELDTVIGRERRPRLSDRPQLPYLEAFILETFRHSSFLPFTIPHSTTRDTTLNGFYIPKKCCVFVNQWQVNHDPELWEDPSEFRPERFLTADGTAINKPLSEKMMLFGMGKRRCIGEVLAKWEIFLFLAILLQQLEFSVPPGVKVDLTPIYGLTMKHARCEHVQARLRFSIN

Consider `O=C1C=CC(=O)C=C1`, for which the compound was called inactive in [1]. Moreover, the Potency result in experiment [2], in experiment [11], in experiment [12], in experiment [13], in experiment [14] and in [15] was “inactive” each time. The Potency in experiment [3] is above 92 µM; in [4] it was 31.4 µM (active); in experiment [5], above 92 µM; in experiment [6], above 92 µM; in experiment [7] it was above 92 µM; in experiment [8], above 92 µM. In addition, the activity change, negative = inhibition in experiment [9] is -3.4%. In experiment [10], the activity, negative = inhibition is -5.57%.

Turning to `O=[N+]([O-])c1ccc2nc(N3CCNCC3)ccc2c1`, the compound was called inactive in [1]. The values for the Potency in experiment [2], in experiment [16] and in experiment [17] were 2 µM (active), above 46 µM and above 46 µM, respectively. In addition, the activity change, negative = inhibition in [9] is 4.11%. Besides, the activity, negative = inhibition in [10] was 2.58%.

Consider `CN1CCc2cccc(Cl)c2CC1`, for which the compound was called inactive in experiment [1]. In experiment [2], the Potency entry was “inactive”. The activity change, negative = inhibition in experiment [9] is 3.59%. In addition, the activity, negative = inhibition in experiment [10] is 15.3%. Besides, the Potency in experiment [16] and in [17] was above 46 µM throughout.

For the compound `Cc1sc2ccccc2c1CC1=NCCN1`, the compound was classed as inactive in experiment [1]. Moreover, the Potency is 2.51 µM (active) in [2], above 46 µM in experiment [16] and above 46 µM in experiment [17]. Also, the activity change, negative = inhibition in experiment [9] is -16.3%.

Take `c1ccc2cc(CC3=NCCN3)ccc2c1`: the outcome in [1] and in experiment [18] was inactive. Besides, the Potency entry in experiment [2] was “inactive”. In experiment [9], the activity change, negative = inhibition was -0.608%. The activity, negative = inhibition in experiment [10] was -3.81%.

In the case of `OCc1cnc[nH]1`, the compound was called inactive in experiment [1]. In addition, the Potency entry in experiment [2] was “inactive”. Moreover, in experiment [9], the activity change, negative = inhibition is 7.81%. Besides, the Potency in experiment [16] and in [17] was above 46 µM throughout.

In the case of `O=c1c2ccccc2[se]n1-c1ccccc1`, the compound was classed as inactive in experiment [1]. Besides, the Potency in [2] was 3.98 µM (active) and 794 nM (active); in experiment [16], > 46 µM and > 20.6 µM; in experiment [17] it was > 46 µM and > 20.6 µM.

For `CCCn1c(C)c(C(=O)c2ccc3ccccc3c2)c2ccccc21`, the compound was classed as inactive in experiment [1]. Further, the Potency in experiment [2] is 6.31 µM (active); in experiment [16] it was above 46 µM; in [17] it was above 46 µM. For the same compound, the activity, negative = inhibition in experiment [10] is -13.9%.

`Cc1c2ccncc2c(C)c2c1[nH]c1ccccc12`: the compound was called inactive in [1] and in experiment [18]. Further, the Potency was 79.4 nM (active) and 20 nM (active) in experiment [2]; > 46 µM and > 20.6 µM in [16]; > 46 µM and > 20.6 µM in [17]. For the same compound, the activity, negative = inhibition in experiment [10] is 128% [activator] [at 17.2 µM] (active) and 142% [activator] [at 17.2 µM] (active).

As for `O=P(O)(O)C(Cl)(Cl)P(=O)(O)O`, the call in [1] and in experiment [18] was inactive. In addition, in experiment [2], the Potency result is “inactive”. The activity change, negative = inhibition in [9] was 10.1%.

Turning to `C[N+]1(C)CCc2cc3c(cc2[C@H]1[C@@H]1OC(=O)c2c1ccc1c2OCO1)OCO3`, the compound was classed as inactive in [1]. In experiment [9], the activity change, negative = inhibition is -19.2% [at 17.2 µM]. Also, the Potency in experiment [16] was above 20.6 µM.
